{"source": "PubChem BioAssay (NCI)", "note": "This is part of a sample that, as a whole, favours compounds with a hit. Of some 83,000 tested, about 20% had one in any assay.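 Growth was measured after 48 h exposure to one concentration of compound in 96-well plates. Values under 10 count as active.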 Unmarked numbers belong to inactive results. Calls of active or inactive are those of the source."}
{"test_system": "MDA-MB-468 breast", "assay": "NCI-60 one-dose screen, 48 h (100 = growth as untreated, 0 = no growth, -100 = all killed)", "conditions": "10 µM unless noted"}
{"smiles": "Cc1ccc2sc3c(NCCCN)nc4ccccc4c3c(=O)c2c1", "growth": "-6.52% (active)"}
{"smiles": "Cc1ccc(-n2cc(/C=N/NC(=O)c3ccncc3)c(-c3ccc(S(C)(=O)=O)cc3)n2)cc1", "growth": "100%"}
{"smiles": "O=c1c2ccccc2c(=O)c2c1sc1c(=O)c3ccc(O)cc3c(=O)c12", "growth": "-43.6% (active)"}
{"smiles": "COc1ccc(/C=C(/C(=O)N2CCN(Cc3ccccc3)CC2)c2cc(OC)c(OC)c(OC)c2)cc1O", "growth": "20.4%"}
{"smiles": "CC(C)(C)n1cc(-c2ccnc(NCCCNS(=O)(=O)c3cccc(F)c3)c2)c(-c2cccc(O)c2)n1", "growth": "25.9%"}
{"smiles": "CCOC(=O)c1cc(C(=O)OCC)c(C)nc1C", "growth": "109%"}
{"smiles": "Cc1ccc(/C=C/C(=O)c2ccc(N)cc2)c(C)c1", "growth": "88.7%"}
{"smiles": "CC1=C(CC(=O)c2cccc([N+](=O)[O-])c2)C(=O)c2ccccc2C1=O", "growth": "-52.5% (active)"}
{"smiles": "COC(=O)CNS(=O)(=O)c1ccc2c(c1)Cc1cc(S(=O)(=O)NCC(=O)OC)ccc1-2", "growth": "84.9%"}
{"smiles": "C=C1C(=O)O[C@H]2[C@H]1CC/C(COC(=O)N[C@H](Cc1c[nH]c3ccccc13)C(=O)OC)=C\\CC[C@@]1(C)O[C@@H]21", "growth": "22.5%"}
{"smiles": "Cc1ccc(NC2=CC(=O)C(=O)c3ccccc32)cc1", "growth": "-12.4% (active)"}
